# Screening data (PubChem BioAssay)
# Hits are enriched below; roughly 6.7% of the tested compounds scored in any of these assays.
# KB-3-1 tox – kills parental KB-3-1 adenocarcinoma cells. KB-3-1 viability, CellTiter-Glo ATP luminescence, 72 h. Potency, µM (doses to about 46.1 µM), most hits filed as cytotoxic. 1.4% of 400,000 active. AID 1347075; also: % is scaled to controls: 0 for no effect and ±100 for the full control effect; nearly all actives have a fitted effect of over 60% in size
#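 KB-3-1 parental drug-naive adenocarcinoma cells in DMEM/10% FBS, incubated 72 h at 37 C with pin-transferred compounds across a concentration series. Viability by CellTiter-Glo luminescence; concentration-response curves fitted after normalization.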
# SW480 rerep – inducers of DNA re-replication in SW480 colon cancer cells | SW480 DNA re-replication, Hoechst DNA content imaging, 48 h | Potency, µM (doses to about 46.1 µM), for the others: top-dose re-replication activation, hits mostly activators | 1.8% of 340,000 active; also: % of control where 0% means no effect; nearly all actives have a fitted effect of over 55% in size
#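 First, 250 cells per well were seeded. Next, compound or vehicle (23 nL) was pinned in, plates sat 48 hr at 37 C. Finally Hoechst was added for 40 min before fluorescence scanning.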
# PINK1 modulator – PINK1 expression modulation; 0.2% of 410,000 active; PINK1 immunofluorescence, high-content cytometry, 24 h; Potency, µM (top dose mostly 76.6 µM), for inactives: at the highest dose activation (PINK1 increase), usual class: activators; active = well fitted activation curve with a large enough effect; inconclusive = small, poorly fitted or top-dose-only effect; cell line not stated here; also: % of control where 0% means no effect; nearly all actives have a fitted effect of over 65% in size
#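 Decision-based qHTS: stable cells, 24 h exposure to five compound concentrations, CCCP as control. Fixed cells stained for PINK1 plus nuclear, mitochondrial and cell markers, cytometer read.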
# MCF10A rereplic – induces DNA re-replication in MCF 10a normal breast cells; MCF 10A DNA re-replication, Hoechst nuclear intensity, 48 h; Potency, µM (doses to about 46.1 µM), for inactives: at the highest dose activity, positive = re-replication, hits mostly activators; 2.9% of 350,000 active; also: % of control where 0% means no effect; nearly all actives have a fitted effect of over 50% in size
# KB-V1 MDR tox – kills drug-selected multidrug resistant KB-V1 cells. KB-V1 MDR cells viability, CellTiter-Glo, 72 h. Potency, µM (top dose mostly 46.1 µM), actives largely listed as cytotoxic. 3.4% of 400,000 active. AID 1347076; also: % is scaled to controls: 0 for no effect and ±100 for the full control effect; nearly all actives have a fitted effect of over 60% in size
#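 Readout: CellTiter-Glo luminescence, 10 min after addition. Cells: KB-V1 MDR subline, 72 h at 37 degrees C with compound. Analysis: corrected, normalized data fitted to concentration-effect curves.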
# Starred values were filed as active, the others as inactive; i = inactive; ? = inconclusive; . = no result shown; [ ] = remark or other dose. Unless noted, calls follow the shape of the dose curve; as a rule, active = well fitted curve in the direction sought with a large enough effect; inconclusive = small, poorly fitted or top-dose-only effect, or another doubt; inactive = no such curve, though single readings can be large; an effect the other way counts as inactive or inconclusive. Potency is read from the fitted curve at half-maximal effect.
SMILES,KB-3-1 tox,SW480 rerep,PINK1 modulator,MCF10A rereplic,KB-V1 MDR tox
CC1(C)Cc2c(c(N3CCCC3)nc3sc(C(=O)Nc4ccccc4)c(N)c23)CO1,i,?,4%,2.9µM*,i
Cn1c(SCC(=O)NC2CCCCC2)nnc1-c1ccccc1F,i,9.2µM*,1%,-20%,i
FC(F)(F)c1cc(CCN2CCNC[C@H]2Cc2cccc3ccccc23)cc(C(F)(F)F)c1,i,?,-1%,16µM*,i
Cc1cccc(-n2cc(CNCCc3nc(C)cc(C)n3)c(-c3cccc(F)c3)n2)c1,i,23µM*,-2%,4.1µM*,i
O=C(CC1SC(N2CCCCC2)=NC1=O)Nc1cccc(C(=O)N2CCCC(C(F)(F)F)C2)c1 (configuration not stated),i,-13%,-1%,-2%,i
COc1cc(CC(=O)OCC(=O)c2ccc(F)cc2)cc(OC)c1OC,i,-6%,1%,-2%,i
COc1ccc(S(=O)(=O)N2CCC(C)CC2)cc1N(C)S(=O)(=O)c1ccccc1,.,?,0%,3%,.
CCCN(CCC)CCN1C(=O)C2C(C(=O)Nc3cccc(SC)c3)C3C=CC2(O3)C1C(=O)NC1CCCCC1 (configuration not stated),i,?,2%,-8%,i
Cc1cc(Oc2ccccc2F)nc(NCc2ccccc2)n1,?,?,9%,29%,?
Cc1ccc(Nc2c(-c3ccc(C)o3)nc3cnccn23)cc1,i,16%,1%,?,i
COc1cc(C(=O)Nc2cccc(S(=O)(=O)N3CCCC3)c2)cc(OC)c1C,?,1%,2%,?,23µM*
Cc1c(C(=O)N2CCc3ccccc3C2)oc2ccc(S(=O)(=O)N3CC(C)CC(C)C3)cc12 (configuration not stated),23µM*,?,0%,25%,?
CCN1CCOC(CC(=O)Nc2cccc([N+](=O)[O-])c2)C1=O (configuration not stated),i,109%,-1%,21µM*,i
CCOc1ccc(-c2nc(N)ncc2-c2ccccc2)c(O)c1,15µM*,16%,3%,17%,?
Cc1cccc(OCc2nnc(SCC(=O)c3cccs3)n2C)c1C,i,3%,1%[38.3 µM],2%,16µM*
Cc1cccc(NC(=O)Cn2cc(S(=O)(=O)N3CCCC3)c(S(=O)(=O)N3CCCC3)c2)c1C,?,.,5%,.,i
Cc1ccc(Cl)c(NC(=O)COC(=O)c2ccccc2C(=O)c2ccc(Cl)c([N+](=O)[O-])c2)c1Cl,?,3.7µM*,-2%,2.6µM*,i
Cc1cccc(-c2nc(CN3CCCC(C(=O)NC4CCC(C)CC4)C3)c(C)o2)c1 (configuration not stated),i,?,9%,?,21µM*
Cc1ccccc1OCC(O)Cn1c2ccccc2c2ccccc21 (configuration not stated),i,23µM*,.,-7%,21µM*
O=[N+]([O-])c1cc(/C=N/Nc2nc3ccccc3[nH]2)c(O)cc1O,i,?,-2%,3.3µM*,i
CN1CCN(C2Cc3ccccc3Sc3ccc(Cl)cc32)CC1 (configuration not stated),i,.,-1%,?,?
O=C(NCc1nnc2n1CCN(Cc1cccc(Cl)c1)CC2)c1cccc(F)c1,.,.,3%,.,.
O=C(CCSc1nc2ccccc2s1)N/N=C/c1c(O)ccc2ccccc12,?,6.5µM*,?,21µM*,i
Cc1cc2c(cc1C)NC(CC(=O)Nc1cccc(Cl)c1)C(=O)N2 (configuration not stated),i,.,1%,.,i
Cc1ccc(-c2ccc(C3C(C#N)=C(N)Oc4n[nH]c(C)c43)o2)cc1 (configuration not stated),i,?,-3%,23µM*,26µM*
COc1cccc(C(C)(O)c2nc(-c3cccc(F)c3)cs2)c1 (configuration not stated),i,.,7%,.,i
CC1CCCCC1NC(=O)c1cc(S(=O)(=O)N2CCOCC2)ccc1Cl (configuration not stated),i,1%,3%,1%,i
CCn1c(C(=O)NCc2ccccn2)cc2sccc21,i,-6%,-5%[38.3 µM],10%,15µM*
